Source: PubChem (National Center for Advancing Translational Sciences (NCATS))
Only some compounds are listed: those with a hit (about 9.4% of all), similar ones and a draw of the others.
NPC1 promoter act: activates the NPC1 promoter | 2.4% of 320,000 active | Potency, µM (top dose mostly 9.22 µM), inactives show at the top dose activation, actives largely listed as activators | Huh7 NPC1 promoter luciferase reporter, 24 h; note: % of control where 0% means no effect; nearly all actives have a fitted effect of over 60% in size
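Huh7 cells stably carrying NPC1 promoter–luciferase, plated in Opti-MEM with 10% FBS for 2 h, were exposed to compound in DMSO for 24 h at 37 °C; luciferase reagent was added for 10 min and luminescence read.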
FLuc counter: inhibits or activates purified firefly luciferase, miR-21 counter-screen; purified FLuc, Km substrates, luminescence inhibition; Potency, µM (series often up to 57.5 µM), for inactives: at the highest dose activity change, negative = inhibition, most hits filed as inhibitors; 6.9% of 360,000 active; P08659;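 note: plate controls were vehicle for no effect and reference inhibitor for full effect; nearly all actives have a fitted effect of over 55% in size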
Target sequence (P08659 whole entry, looked up): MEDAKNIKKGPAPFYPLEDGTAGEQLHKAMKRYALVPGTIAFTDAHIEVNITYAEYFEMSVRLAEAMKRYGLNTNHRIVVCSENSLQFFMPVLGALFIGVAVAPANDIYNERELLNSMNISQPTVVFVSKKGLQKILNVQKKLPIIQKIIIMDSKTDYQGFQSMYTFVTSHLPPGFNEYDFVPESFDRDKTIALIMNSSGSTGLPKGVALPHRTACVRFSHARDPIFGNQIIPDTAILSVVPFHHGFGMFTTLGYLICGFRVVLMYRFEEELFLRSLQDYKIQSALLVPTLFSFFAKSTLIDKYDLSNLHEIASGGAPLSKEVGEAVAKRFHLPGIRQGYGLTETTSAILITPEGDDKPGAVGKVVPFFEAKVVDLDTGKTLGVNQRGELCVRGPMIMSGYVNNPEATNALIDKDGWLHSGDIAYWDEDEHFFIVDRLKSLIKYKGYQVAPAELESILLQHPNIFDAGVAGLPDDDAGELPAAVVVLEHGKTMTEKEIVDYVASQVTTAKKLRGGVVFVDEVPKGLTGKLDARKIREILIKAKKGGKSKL
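Purified P. pyralis luciferase (10nM final) with 10uM D-luciferin and 10uM ATP (Km levels) in 50mM Tris acetate pH 7.5, 10mM Mg acetate, 0.01% Tween-20, 0.05% BSA; qHTS 6-point titration, ~60 µM downward; luminescence read.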
ELG1 repair inh: blocks ELG1-dependent DNA repair in HEK293T cells. HEK293T ELG1-luciferase reporter, luminescence, 16 h; DNA damage induced by 5-fluorouridine. Potency, µM (doses to about 46.1 µM), for inactives: at the top dose activity change, negative = inhibition, most hits filed as inhibitors. 2.3% of 330,000 active. AID 504467; note: % is set by controls: 0 for no effect and ±100 for the full control effect; nearly all actives have a fitted effect of over 55% in size
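5-Fluorouridine DNA damage + compound/DMSO, 2,000 cells/well, 16 h, 37 °C/5% CO2. ONE-Glo, 30 min RT, luminescence. Readout = decrease in reporter signal.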
SMN2 splice up: SMN2 splice variant enhancement | 2.8% of 210,000 active | HEK293 SMN2-luciferase splicing reporter, luminescence, 30-36 h | Potency, µM (series often up to 46.1 µM), for inactives: at the highest dose activity change, positive = activation, actives largely listed as activators | AID 1458; note: % of control where 0% means no effect; nearly all actives have a fitted effect of over 55% in size
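qHTS luciferase splicing reporter: luminescence rises when SMN2 exon 7 is included in transfected HEK293 cells. Compound exposure lasted 30-36 h at 37C, with 4.5 mM final sodium butyrate as control, followed by a ONE-Glo read.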
ELG1 genotoxic: induces genotoxicity in HEK293T cells with luciferase-tagged ELG1; HEK293T ELG1-luciferase reporter, luminescence, 16 h; 1.3% of 330,000 active; Potency, µM (top dose mostly 46 µM), inactives show at the top dose activity change, positive = activation, actives largely listed as activators; note: % of control where 0% means no effect; nearly all actives have a fitted effect of over 60% in size
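Reporter readout depends on ELG1 protein level, which increases with genetic stress. After 16 hr compound exposure at 37 °C, luciferase activity was quantified using ONE-Glo.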
Rab9 prom act: activators of Rab9 promoter; Huh7 Rab9 promoter-luciferase reporter, luminescence, 24 h; Potency, µM (titrated, usually from 9.22 µM), for the others: top-dose activation, negative = inhibition, usual class: activators; 2.8% of 320,000 active; note: % of control where 0% means no effect; nearly all actives have a fitted effect of over 60% in size
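Stable Rab9-luc Huh7, 1500 cells/well, 2 h settle; cmpd in DMSO, 24 h, 37 °C/5% CO2; luciferase reagent 10 min RT; luminescence.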
* = called active by the depositor; ? = inconclusive; . = no result shown; [ ] = remark or other dose. Calls come from the whole dose curve; as a rule, active = well fitted curve in the direction sought with a large enough effect; inconclusive = small, poorly fitted or top-dose-only effect, or another doubt; inactive = no such curve, though single readings can be large; an effect the other way counts as inactive or inconclusive. Potency is the fitted concentration of half-maximal effect.

SMILES	NPC1 promoter act	FLuc counter	ELG1 repair inh	SMN2 splice up	ELG1 genotoxic	Rab9 prom act
O=c1c2ccccc2sn1-c1cc(S(=O)(=O)N2CCOCC2)ccc1N1CCCC1	11.7%	5.36µM*	-17.4%	13.9%	-1.3%	-1.9%
Cc1nnc(NC(=O)CSc2nnc(CCc3nc4ccccc4[nH]3)n2C)s1	10.3%	-19.7%	0.0%	-9.6%	-0.4%	0.5%
CCCOc1ccc(C2C(=O)N(C3CCCCCC3)CC(=O)N2Cc2ccc(OC)cc2)cc1OC (stereo not drawn)	.	-6.8%	.	.	.	.
Cc1ccc(Nc2cc(-c3ccccc3)nc(C)n2)cc1	.	23.9µM*	.	.	.	.
Cc1ccc(OCc2cc(C(=O)N3CCN(C)C[C@@H]3c3ccccc3)no2)cc1C	2.82µM*	21.3µM*	?	.	?	2.51µM*
Cc1ccccc1OCc1nc2ccccc2c(=O)n1/N=C/c1c[nH]c2ccccc12	-3.0%	-14.1%	?	?	-4.5%	-10.4%
Cc1ccccc1-c1nc(Cc2ccccc2)no1	?	12µM*	?	?	?	?
Cc1ccc(/C=C/c2onc(C)c2S(=O)(=O)N2CCC(C(=O)NCc3ccc(OC(C)C)cc3)CC2)cc1	.	-0.3%	.	.	.	.
COc1cccc(/C=C2\SC(=S)N(N3C(=O)CCCC3=O)C2=O)c1	-0.6%	21.3µM*	?	11.5%	1.5%	-11.1%
O=C(Nc1ccc(-c2csc(Nc3ccccc3)n2)cc1)c1cc([N+](=O)[O-])cc(C(F)(F)F)c1	-12.6%	-6.7%	9.2µM*	.	-21.5%	-18.5%
Cc1ccc2nc(-c3cccc(NC(=O)c4ccc(Br)o4)c3)oc2c1	.	2.69µM*	.	16.3%	.	.
COc1ccc(C(=O)N/N=C/c2ccc(OC)c(CN3CCN(c4ccc(F)cc4)CC3)c2)cc1	-3.8%	-1.2%	20.6µM*	-9.9%	-9.7%	2.4%
Fc1ccc2[nH]c3c(N4CCN(C5CCCCC5)CC4)ncnc3c2c1	-3.7%	2.4%	-1.1%	.	-2.4%	-2.7%
COc1ccccc1N1CCN(C(=O)Cn2cnc3onc(-c4ccc(F)cc4)c3c2=O)CC1	.	-9.3%	.	.	.	.
COc1cccc(CC(=O)Nc2ccc3nc(C)sc3c2)c1	27.6%	16.9µM*	?	5.9%	17.1%	14.1%
Cc1ccnc(N2CCC(C(=O)Nc3ccc4c(c3)OCCO4)CC2)n1	0.5%	?	9.9%	.	3.4%	14.4%
COc1cc(/C=N/NC(=O)CCn2c3ccccc3c3ccccc32)ccc1O	-1.3%	-9.5%	?	-34.3%	-15.2%	0.7%
CC(C)=CCOc1c2ccoc2c(OCC=C(C)C)c2oc(=O)ccc12	.	.	23.1µM*	.	-3.3%	.
O=C(Nc1cccc(-c2nnco2)c1)c1cccs1	2.9%	-27.4%	?	.	-1.5%	0.3%
COc1ccc(-c2cc(C(=O)Nc3nc4c(C)cccc4s3)c3ccccc3n2)cc1OC	7.3%	10.7µM*	?	-5.3%	-5.8%	5.4%
COC(=O)Nc1ccc(S(=O)(=O)N2CCCC(C(=O)NC3CCS(=O)(=O)C3)C2)cc1 (stereo not drawn)	-1.9%	4.6%	5.7%	-35.3%	0.1%	-4.8%
O=C(NCc1ccco1)c1cccn2c(=O)c3cc4ccccc4cc3nc12	1.1%	-6.0%	-8.0%	?	?	23.4%
Cc1nc(CNC(=O)CC2C(=O)NCCN2Cc2cccc(Oc3ccccc3)c2)cs1 (stereo not drawn)	-4.1%	0.8%	0.7%	.	-0.3%	1.1%
Nc1ccc(C(=O)Nc2ccc(OC(F)(F)C(F)F)c(NC(=O)c3ccc(N)cc3)c2)cc1	9.2%	21.3µM*	?	.	-4.1%	1.8%
COc1ccccc1CN(C)C(=O)c1cc(-c2cc(OC)c(OC)c(OC)c2)nc2ccccc12	0.0%	1.6%	5.8µM*	.	-18.2%	-0.4%
SMILES	NPC1 promoter act	FLuc counter	ELG1 repair inh	SMN2 splice up	ELG1 genotoxic	Rab9 prom act
COc1ccc(CCNc2oc(Cc3ccccc3)nc2C#N)cc1OC	-1.7%	-4.4%	?	-0.4%	-0.9%	-7.6%
N#Cc1ccc(CN2C(=O)c3ccccc3Sc3ccc(C(=O)OCc4ccco4)cc32)cc1	.	-0.5%	.	.	.	.
CCc1ccc2oc(-c3cccc(NC(=O)c4cccnc4)c3)nc2c1	?	1.35µM*	?	16.3%	-1.6%	?
C/C(=N\Nc1ccc(C(=O)O)cc1)c1ccc(Br)cc1	?	0.19µM*	?	.	?	0.0891µM*
CC(C)(C)C(=O)Nc1ccc(-c2cnco2)cc1	20.6%	16.9µM*	?	.	14.1%	18.0%
CCOC(=O)COc1ccc([N+](=O)[O-])cc1-c1ccnc2cc(-c3ccc(C)cc3)nn12	.	0.0%	.	10.4%	.	.
COc1ccccc1NC(=O)Nc1nnc(C(C)c2ccccc2)s1 (stereo not drawn)	1.0%	-16.3%	24.8%	.	9.7%	0.3%
CCOC(=O)c1sc(Nc2nc3c(OC)cccc3s2)cc1C	?	7.57µM*	?	-108.0%	-0.6%	?
Cc1cc2nc(-c3cccnc3SCC(=O)NCc3ccco3)[nH]c2cc1C	3.98µM*	0.953µM*	?	12.6µM*	?	3.16µM*
CSc1nc(O)c(Nc2cccc(Cl)c2)c(=O)[nH]1	-1.5%	2.5%	-3.5%	.	0.1%	-1.8%
C(=N\Nc1ccccn1)/c1ccc(N2CCOCC2)cc1	3.16µM*	6.01µM*	?	12.6µM*	?	2.82µM*
Cc1csc(SCC(=O)Nc2ccc(C)c(F)c2)n1	8.7%	.	?	.	3.0%	16.9%
O=C(N/N=C/c1ccc(F)cc1)c1cccc(NC(=O)c2ccc(F)cc2)c1	22.6%	8.49µM*	-3.5%	.	-9.6%	?
CSc1ccccc1NC(=O)CN(C)C(=O)/C=C/c1ccccc1	-3.7%	0.8%	-0.9%	.	-1.6%	-3.5%
COc1ccccc1/C=N/N1CCN(c2ccc(Cl)cc2)CC1	-0.9%	2.4%	-14.3%	.	-3.3%	-4.4%
Cc1ccccc1-c1nn2c(=O)cc(CN3CCN(S(=O)(=O)c4ccc(Cl)cc4)CC3)nc2s1	.	-5.0%	.	.	.	.
O=C(N/N=C/c1ccc(-c2ccccc2Cl)o1)c1ccccc1	0.3%	13.5µM*	-15.3%	?	18.0%	16.2%
COc1ccccc1-n1cnnc1SCc1csc(-c2ccccc2)n1	0.3%	-5.8%	?	-8.5%	-10.0%	-2.8%
CCCCNC(=O)C(CC)Sc1nc2ccccc2c(=O)n1Cc1ccco1 (stereo not drawn)	.	0.6%	.	.	.	.
CC(/C=C/c1ccc(N(C)C)cc1)=N/N=C1/NC(=O)CC(C(=O)Nc2ccc(Cl)cc2)S1 (stereo not drawn)	8.4%	7.57µM*	?	?	5.1%	-1.6%
CCOC(=O)c1nc(Nc2ccc(Nc3ccccc3)cc2)c2ccccc2n1	-6.5%	?	7.3µM*	-58.4%	-25.3%	-2.7%
O=C(Cc1cccs1)Nc1cccc(-c2nc3ccccc3o2)c1	-1.4%	-6.5%	11.1%	-5.6%	0.5%	-2.6%
